This note sets out measurements from PubChem BioAssay (Tox21).

Assay [1] in a line: qHTS assay to identify small molecule antagonists of the retinoid acid receptor (RAR) signaling pathway - cell viability counter screen (AID 1159551). Note: nearly all actives have a fitted effect of over 35% in size. An outline of the steps: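 C3RL4 cells were seeded overnight at 37 C, then treated with compounds plus 1 uM (final) retinol for 6 h at 37 C. Viability was read as ATP by CellTiter-Glo luminescence after 30 min at room temperature.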

Assay [2] in a line: qHTS assay to identify small molecule antagonists of the estrogen related receptor (ERR) signaling pathway from Tox21 library - cell viability counter screen (AID 1224834). Note: nearly all actives have a fitted effect of over 30% in size. Note: potency is the fitted concentration of half-maximal effect. An outline of the steps: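 ERR reporter cells were plated 6 h before compound addition, then exposed to test compounds in DMSO for 17.5 h at 37 C. Viability was read as CellTiter-Fluor fluorescence after a 30-minute incubation at 37 C.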
Background: qHTS replaces the single test concentration by a dilution series.

The target of assay [3] is Luciferin 4-monooxygenase (Photinus pyralis) (UniProt P08659). Put plainly: qHTS assay to identify small molecule inhibitors of firefly luciferase (AID 1224835). For activity change, negative = inhibition: series mostly up to about 120 µM. Note: nearly all actives have a fitted effect of over 25% in size. Note: potency is the fitted concentration of half-maximal effect. An outline of the steps: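 Biochemical qHTS: compounds run as interplate titrations against purified firefly enzyme, with D-luciferin and ATP each at its KM concentration. Light output recorded by CCD imaging.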
Chain of Luciferin 4-monooxygenase (Photinus pyralis) (P08659 whole entry, looked up): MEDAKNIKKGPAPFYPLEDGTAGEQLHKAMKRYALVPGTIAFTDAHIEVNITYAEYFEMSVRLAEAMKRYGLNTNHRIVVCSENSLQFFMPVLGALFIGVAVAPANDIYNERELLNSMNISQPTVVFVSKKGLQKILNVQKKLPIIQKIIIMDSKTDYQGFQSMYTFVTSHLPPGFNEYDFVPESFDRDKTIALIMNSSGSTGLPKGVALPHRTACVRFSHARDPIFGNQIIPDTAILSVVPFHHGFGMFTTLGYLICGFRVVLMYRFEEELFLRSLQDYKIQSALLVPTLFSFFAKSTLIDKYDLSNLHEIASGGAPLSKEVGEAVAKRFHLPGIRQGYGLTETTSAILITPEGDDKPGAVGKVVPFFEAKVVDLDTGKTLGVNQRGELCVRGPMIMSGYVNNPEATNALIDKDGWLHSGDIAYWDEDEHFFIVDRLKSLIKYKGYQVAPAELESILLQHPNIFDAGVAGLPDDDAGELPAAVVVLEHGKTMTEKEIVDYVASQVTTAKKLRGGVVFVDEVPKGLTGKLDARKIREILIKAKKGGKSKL

Assay [4] in a line: qHTS assay to identify small molecule antagonists of the constitutive androstane receptor (CAR) signaling pathway - cell viability counter screen (AID 1224837). Note: series mostly up to about 92 µM; nearly all actives have a fitted effect of over 45% in size. An outline of the steps:
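HepG2 cells stably expressing hCAR and a CYP2B6-2.2kb reporter were plated and pre-incubated 4 hr at 37 C/5% CO2, then given compounds at 15 concentrations plus 50 nM CITCO (final). After 23 hr, viability was read by CellTiter-Fluor fluorescence.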

Assay [5] in a line: qHTS assay to identify small molecule antagonists of the estrogen related receptor signaling pathway with the pleiotropic PPARgamma coactivator (PGC) from Tox21 10K library - cell viability counter screen (AID 1224840; active = well fitted cell-killing curve with a large enough effect in the repeat runs, not every such curve was filed as active; note: nearly all actives have a fitted effect of over 40% in size). An outline of the steps:
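PGC/ERR cells were seeded at 2,000 cells/well and left 6 hours at 37 C/5% CO2 before pin-tool addition of compounds in DMSO. After 17.5 hours at 37 C, CellTiter-Fluor was added and fluorescence read 30 minutes later.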

Assay [6] in a line: qHTS assay to identify small molecule antagonists of the estrogen related receptor signaling pathway with the pleiotropic PPARgamma coactivator (PGC) from Tox21 10K library (AID 1224841; call rule not given here; note: actives are mostly falling curves and most rising ones were filed inactive; nearly all actives have a fitted effect of over 50% in size; note: potency is the fitted concentration of half-maximal effect). An outline of the steps:
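PGC/ERR reporter cells were seeded at 2,000 cells/well and held 6 hours at 37 C/5% CO2 before pin-tool addition of compounds in DMSO. After 18 hours at 37 C, One-Glo was added and luminescence read after 30 minutes at room temperature.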

Assay [7] can be described thus: qHTS assay to identify small molecule agonists of the estrogen related receptor signaling pathway with the pleiotropic PPARgamma coactivator (PGC) from Tox21 10K library (AID 1224842). Note: nearly all actives have a fitted effect of over 15% in size. Note: potency is the fitted concentration of half-maximal effect. An outline of the steps:
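PGC/ERR reporter cell line, 2,000 cells per well, incubated 6 h at 37 C before 23 nL compound in DMSO was added. After 18 h at 37 C, One-Glo luminescence read following 30 min at room temperature.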

The target of assay [8] is Thyrotropin receptor (Homo sapiens) (UniProt P16473). The assay can be described thus: qHTS assay to identify small molecule agonists of the thyroid stimulating hormone receptor (TSHR) signaling pathway (AID 1224843; calls by dose curve; note: nearly all actives have a fitted effect of over 45% in size). An outline of the steps:
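Steps: seed 800 TSHR-HEK293 cells per well; add test compound and hold 30 min at ambient temperature; dispense cAMP-d2 then anti-cAMP cryptate; incubate 1 h at ambient; measure fluorescence intensity.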

Assay [9] has as its target Nuclear receptor subfamily 1 group I member 3 (Homo sapiens) (UniProt Q14994). The assay can be described thus: qHTS assay to identify small molecule antagonists of the constitutive androstane receptor (CAR) signaling pathway (AID 1224838). Note: nearly all actives have a fitted effect of over 40% in size. An outline of the steps: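 HepG2 cells stably co-transfected with hCAR and a CYP2B6-2.2kb luciferase reporter were seeded 4 h before compound addition at 15 concentrations. Cells were stimulated with 50 nM CITCO (final) for 24 h at 37 C; luciferase luminescence was then read.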

Assay [10] has the same target. Put plainly: qHTS assay to identify small molecule agonists of the constitutive androstane receptor (CAR) signaling pathway (AID 1224839). Note: series mostly up to about 92 µM; nearly all actives have a fitted effect of over 15% in size. An outline of the steps:
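Readout: firefly luciferase luminescence via ONE-Glo. System: HepG2 double-stable for hCAR and CYP2B6-2.2kb. Conditions: 15-point compound titration, PK11195 at 0.75 uM final, 24 h incubation.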

Assay [11] in a line: qHTS assay to identify small molecule agonists of the retinoic acid receptor (RAR) signaling pathway (AID 1159553). Note: potency is the fitted concentration of half-maximal effect. An outline of the steps: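 C3RL4 cells carrying a RARE luciferase reporter were plated overnight at 37 C, then exposed to compounds in DMSO for 6 hr at 37 C and 5% CO2. Luminescence was read 30 min after luciferase reagent addition at room temperature.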
Assay [12] can be described thus: qHTS assay to identify small molecule agonists of the constitutive androstane receptor (CAR) signaling pathway - cell viability counter screen (AID 1224836). Note: series mostly up to about 92 µM; nearly all actives have a fitted effect of over 45% in size. An outline of the steps:
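Double-stable HepG2 hepatoma cells (hCAR plus CYP2B6-2.2kb) are treated for 23 h at 37 C with test compounds in 15-point concentration series. PK11195 at 0.75 uM final is co-added. Cell viability is quantified by CellTiter-Fluor.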

Assay [13] can be described thus: qHTS assay to identify small molecule antagonists of the retinoic acid receptor (RAR) signaling pathway (AID 1159552; note: nearly all actives have a fitted effect of over 50% in size). An outline of the steps:
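Antagonism of retinol-induced RARE reporter activity was measured in C3RL4 cells. Exposure to compounds and 1 uM final retinol lasted 6 hr at 37 C, with luminescence as endpoint.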

A short description of assay [14]: qHTS assay to identify small molecule antagonists of the estrogen related receptor (ERR) signaling pathway - cell viability counter screen (AID 1224818).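 Note: series mostly up to about 46 µM; viability measured after 17.5 h of compound exposure.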 An outline of the steps: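 ERR reporter cells plated 6 h at 37 C/5% CO2, then compounds in DMSO pin-transferred and incubated 17.5 h at 37 C. Viability read as CellTiter-Fluor fluorescence after 30 min at 37 C.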

Assay [15] in a line: qHTS assay to identify small molecule antagonists of the estrogen related receptor signaling pathway with the pleiotropic PPARgamma coactivator (PGC) cell viability counter screen (AID 1224822; note: series mostly up to about 46 µM). An outline of the steps: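 PGC/ERR cells were seeded at 2,000 cells/well, rested 6 h at 37 C/5% CO2, then given compounds in DMSO by pin tool and incubated 17.5 h at 37 C. Viability came from CellTiter-Fluor fluorescence after 30 min.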

Each structure is given as a SMILES string. Results filed as inconclusive are left out. Values without a mark were called inactive. Calls of active or inactive are those of the source. Unless noted, calls come from the whole dose curve; as a rule, active = well fitted curve in the direction sought with a large enough effect in the repeat runs; inconclusive = weak or mixed curves; inactive = no such curve, though single readings can be large; an effect the other way counts as inactive or inconclusive.
% is set by controls: 0 for no effect and ±100 for the full control effect.

Chain of Thyrotropin receptor (Homo sapiens) (P16473 whole entry, looked up): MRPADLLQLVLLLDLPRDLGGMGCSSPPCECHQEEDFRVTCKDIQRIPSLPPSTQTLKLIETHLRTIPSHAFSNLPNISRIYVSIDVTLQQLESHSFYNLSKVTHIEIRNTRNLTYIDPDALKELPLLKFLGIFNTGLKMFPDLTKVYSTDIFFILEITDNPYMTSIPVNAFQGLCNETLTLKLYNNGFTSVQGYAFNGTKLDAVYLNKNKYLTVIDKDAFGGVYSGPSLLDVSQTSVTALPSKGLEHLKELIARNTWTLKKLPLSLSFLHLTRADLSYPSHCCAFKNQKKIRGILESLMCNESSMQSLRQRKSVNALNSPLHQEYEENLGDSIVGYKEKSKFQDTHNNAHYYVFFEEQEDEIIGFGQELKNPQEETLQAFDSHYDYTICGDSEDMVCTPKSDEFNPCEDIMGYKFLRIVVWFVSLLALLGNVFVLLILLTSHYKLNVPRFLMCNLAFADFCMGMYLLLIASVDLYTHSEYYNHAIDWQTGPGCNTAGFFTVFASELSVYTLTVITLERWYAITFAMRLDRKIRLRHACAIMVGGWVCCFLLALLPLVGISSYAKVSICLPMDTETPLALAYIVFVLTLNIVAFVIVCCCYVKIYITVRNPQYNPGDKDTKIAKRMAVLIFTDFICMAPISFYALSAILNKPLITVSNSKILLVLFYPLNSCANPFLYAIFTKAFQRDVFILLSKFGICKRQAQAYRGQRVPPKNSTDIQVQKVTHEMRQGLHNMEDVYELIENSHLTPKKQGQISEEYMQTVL
Chain of Nuclear receptor subfamily 1 group I member 3 (Homo sapiens) (Q14994 whole entry, looked up): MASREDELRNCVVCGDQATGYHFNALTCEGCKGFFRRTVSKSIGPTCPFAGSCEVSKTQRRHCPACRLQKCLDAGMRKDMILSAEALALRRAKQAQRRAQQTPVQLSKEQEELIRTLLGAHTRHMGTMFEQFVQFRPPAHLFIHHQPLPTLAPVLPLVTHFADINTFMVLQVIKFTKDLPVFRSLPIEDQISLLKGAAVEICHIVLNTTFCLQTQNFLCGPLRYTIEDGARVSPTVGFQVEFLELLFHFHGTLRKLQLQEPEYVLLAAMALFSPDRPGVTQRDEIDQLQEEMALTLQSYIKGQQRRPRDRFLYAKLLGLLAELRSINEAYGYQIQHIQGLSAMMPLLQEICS

Turning to `Cc1ccc(C(N)=O)cc1N`, the Potency result in assay [1], in assay [2], in assay [3], in [4], in assay [5] and in assay [6] was “inactive” each time. The Potency result in [7] and in [8] was “inactive” throughout.

As for `CC(CN)CCCN` (stereo not given), the Potency result in assay [1], in [2], in assay [3], in assay [4], in assay [9] and in assay [10] was “inactive” throughout. Also, the Potency result in assay [5], in assay [6], in [7] and in assay [8] was “inactive” each time.

For the molecule `CN1CCC(OC(c2ccccc2)c2ccccc2)CC1`, the Potency result in assay [1], in [11], in [3], in assay [4], in assay [9] and in assay [5] was “inactive” in each case.

With `C=CCCCCCC`, the Potency result in [1], in assay [3], in assay [12], in assay [4], in [9] and in assay [10] was “inactive” in each case. For the same molecule, the Potency entry in [6] and in assay [7] was “inactive” throughout.

As to `O=C(c1ccc(O)cc1)c1ccc(O)cc1`, the Potency entry in [13], in assay [11], in assay [2], in assay [12], in [4] and in assay [9] was “inactive” each time. Moreover, the Potency result in assay [5], in assay [6] and in [8] was “inactive” each time.

In the case of `CN1CCC(=C2c3ccccc3CCc3sccc32)CC1`, the Potency entry in assay [1], in assay [3], in assay [12], in assay [4], in [9] and in assay [10] was “inactive” throughout. Moreover, the Potency entry in [6] and in assay [7] was “inactive” each time.

`Nc1nc(CC(=O)O)cs1`: the Potency result in [1], in assay [3], in assay [12], in assay [4], in assay [9] and in [10] was “inactive” in each case. For the same molecule, the Potency entry in assay [5], in assay [7] and in [8] was “inactive” each time. In addition, in assay [6], the Potency is 48.7 µM (active).

As to `O=C(CC(=O)c1ccccc1)c1ccccc1`, the Potency entry in assay [1], in assay [12], in assay [4], in assay [5], in assay [6] and in [8] was “inactive” throughout. Besides, the figures for the Potency in assay [11], in assay [3] and in assay [7] were 8.27 µM (active), 6.06 µM (active) and 29.3 µM (active), respectively.

For the molecule `CCN(CC)CCNC(C(=O)OCCC(C)C)c1ccccc1` (stereo not given), the Potency entry in assay [1], in assay [3], in assay [12], in [4], in assay [10] and in assay [6] was “inactive” each time. Further, the Potency entry in assay [8] is “inactive”.

As to `CC(C)(C)c1ccc(S)cc1`, the Potency entry in assay [1], in assay [2], in assay [3], in assay [12], in assay [4] and in assay [9] was “inactive” in each case. Further, the Potency result in assay [5] and in assay [8] was “inactive” each time.

As to `NCCCOCCOCCOCCCN`, the Potency entry in assay [1], in assay [11], in assay [3], in assay [12], in assay [4] and in [9] was “inactive” each time. Further, the Potency result in assay [10] was “inactive”.

As to `CC[C@]12CCCN3CCc4c(n(c5ccccc45)C(=O)C1)[C@@H]32`, the Potency entry in assay [1], in assay [11], in [3], in [5], in assay [6] and in assay [7] was “inactive” throughout. Further, the Potency entry in assay [8] is “inactive”. In addition, the Potency in [2] is 9.44 µM (active).

Turning to `COC(=O)CSc1cc(N=c2sc(=O)n3n2CCCC3)c(F)cc1Cl`, the Potency entry in assay [1], in assay [2], in [3], in assay [4], in [10] and in [5] was “inactive” throughout. For the same molecule, in [8], the Potency result was “inactive”.

Take `CC1(C)CCC(C)(C)c2cc(NC(=O)c3ccc(C(=O)O)cc3)ccc21`: the Potency entry in assay [1], in assay [2], in assay [12], in assay [4] and in [10] was “inactive” each time.

For `CC[C@H](C)[C@@H](C(=O)O)n1sc2ccccc2c1=O`, the Potency result in assay [1], in assay [11], in assay [2], in assay [4], in assay [9] and in assay [10] was “inactive” throughout. Further, in assay [5], the Potency result was “inactive”. The Potency in assay [3] was 17.8 µM (active).

Regarding `CN(C)CCCOc1nn(Cc2ccccc2)c2ccccc12`, the Potency result in assay [1], in assay [3], in assay [4], in assay [9], in assay [5] and in assay [6] was “inactive” throughout. Also, the Potency entry in assay [7] is “inactive”.

For `Cn1c(NCCN(CCO)CCCc2ccc([N+](=O)[O-])cc2)cc(=O)n(C)c1=O`, the Potency result in [1], in assay [3], in assay [12], in assay [6], in assay [7] and in [8] was “inactive” throughout.

For `O=c1c2ccccc2nnn1CCl`, the Potency result in assay [1], in assay [2], in [3], in assay [12], in assay [4] and in assay [9] was “inactive” each time. Besides, in [5], the Potency result is “inactive”.

`CCCCCCCCCCCCCCCCCBr`: the activity change, negative = cytotoxicity in assay [1] is 0.698% [at 19 µM]; in assay [4], 0.897% [at 19 µM]. The viability change, negative = cytotoxic in assay [2] was -2.8% [at 19 µM]; in assay [12] it was -1.41% [at 19 µM]; in assay [5], 2.64% [at 19 µM]. Moreover, in assay [3], the activity change, negative = inhibition is 3.44% [at 23.6 µM].

Consider `CC(C)CC=O`, for which the Potency entry in [1], in assay [11], in assay [2], in [3], in assay [12] and in assay [9] was “inactive” in each case. The Potency result in [10], in [5] and in [8] was “inactive” each time.

For `CCC(C)N(C)C(=O)c1cc2ccccc2c(-c2ccccc2Cl)n1` (stereo not given), the Potency entry in [1], in [3], in assay [12], in assay [4] and in assay [5] was “inactive” in each case. The result in assay [14] and in assay [15] was inactive.
